Assay outcomes: PubChem, several laboratories
In the library only some 3.2% were active in any assay of this set; here they are far more common.
esBAF inh = inhibitors of esBAF chromatin remodeling in mouse ES cells | 350,000 compounds, 2% hits | AID 602393 | reporter increase, % at 12.5 µM | Bmi1-luciferase knock-in reporter, 24 h; 100% = twice the neutral-well signal; in the data active = activation above about 40%; inconclusive = no clear call, values can overlap the other calls;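 note: 0% = median of the plate's neutral control wells and 100% = double that signal; a rise in the Bmi1 reporter signal indicates esBAF inhibition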
CDK5 p35 inh = inhibitors of human CDK5/p35 kinase; Recombinant CDK5/p35, ADP-Glo luminescence, 60 min; inhibition, % at 10 µM; 330,000 compounds, 0.01% hits; AID 488839;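 active = highest replicate inhibition of at least 50% and at least 75% of replicates reaching 50%; inconclusive = only one of the two criteria met; inactive = both criteria failed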;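 note: plate controls were DMSO neutral control for no effect and GW8510 at 10 µM for full effect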
Dyrk1A ADPGlo = blocks rat Dyrk1A kinase activity. 310,000 compounds, 0.43% hits. Q63470. ADP-Glo luminescence, NFATc1 peptide. AID 504441. inhibition, % at 12.5 µM; in the data active = inhibition above about 50%;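 note: plate controls were vehicle with enzyme for no effect and no enzyme for full effect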
SMARCA2 act = activators of SMARCA2 function; activation, % at 9.1 µM; MG213 cells, MMTV-luciferase reporter, dexamethasone, overnight; AID 652017; 370,000 compounds, 1% hits; in the data active = activation above about 7.8%;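 note: 0% = vehicle wells and 100% = reference activator wells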
Rtt109 Vps75 = inhibitors of Candida albicans Rtt109/Vps75 histone acetyltransferase; purified Rtt109/Vps75, ThioGlo CoA-SH fluorescence, 4 h; 330,000 compounds, 0.16% hits; Q5AAJ8; inhibition, % at 34.9 µM;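 active = inhibition of at least 50% in every replicate; inconclusive = best replicate reaches 50% inhibition but some replicates fall short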
dFosB activator = activators of mouse delta FosB homodimer | P13346 | purified delta FosB, TAMRA-CDK5 oligo fluorescence polarization; percent of positive-control signal above neutral wells | activation, % at 25 µM | 340,000 compounds, 0.99% hits | AID 493131;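 active = mean activation above about 17%, with every replicate also reaching it, limit read from the data, passing the limit was not always enough; inconclusive = only one of the two conditions met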
SMARCA2 conf = SMARCA2 activation, confirmation screen; shares compounds with SMARCA2 act; MG213 cells, MMTV-luciferase with dexamethasone, luminescence, overnight; MG213 cells expressing E1A, Rb sequestered; DMSO wells 0%, reference activator 100%; activation, % at 9.1 µM; 3,500 compounds, 30% hits; AID 652260;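 active = activation above its plate's cutoff, the mean activation of tested wells plus 3 SD, cut at about 7.9% in these data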
GAL4-VP16 Luc = counter-screen for SMARCA2 activators: GAL4-VP16 luciferase reporter activation | shares compounds with SMARCA2 act | HEK293 GAL4-VP16 pG5luc reporter, luciferase luminescence; scaled: DMSO wells 0%, SAHA wells 100% | activation, % at 9.1 µM | 3,500 compounds, 41% hits | AID 686939;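 active = activation above the solvent-only control well mean plus 3 SD, averaged across control plates, cut at about 5.2% in these data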
* marks the source's active call; other numbers are inactive results; ? = inconclusive; . = no result shown.

SMILES	esBAF inh	CDK5 p35 inh	Dyrk1A ADPGlo	SMARCA2 act	Rtt109 Vps75	dFosB activator	SMARCA2 conf	GAL4-VP16 Luc
O=C(/C=C/c1ccccc1[N+](=O)[O-])OCC(=O)c1ccccc1	.	0	.	10*	2	0	8.0*	2
Fc1ccc(NCc2cn3ccccc3n2)cc1	?	-1	-10	9.7*	-4	2	7	6.3*
CCOC(=O)c1ccc(-n2c(CN3CCC(C(N)=O)CC3)nc3ccc([N+](=O)[O-])cc3c2=O)cc1	17	2	-2	5	-3	-9	.	.
CC(=O)C1=C(C)NC(SCC(=O)c2cc(Cl)ccc2Cl)=C(C#N)C1c1ccco1 (configuration not stated)	.	3	14	-3	24	-17	.	.
CCCOc1ccc(-c2cn3ccccc3n2)cc1	.	5	.	8.2*	4	-13	6	9.7*
ClCc1nnc(-c2cc3c(s2)CCCC3)o1	.	0	.	11*	11	1	-4	1
Cc1ccc(C(=O)CNc2cccc([N+](=O)[O-])c2)cc1	24	0	-10	11*	-1	5	7	6.3*
C[C@@H]1CN([C@H](C)CO)C(=O)c2cccc(NC(=O)Nc3ccccc3)c2O[C@@H]1CN(C)C	-1	.	.	.	.	.	.	.
N#C/C(=C/c1ccc(N2CCOCC2)o1)c1nc2ccccc2[nH]1	6	1	7	9.7*	-5	-29	16*	17*
C[C@H]1CN([C@@H](C)CO)C(=O)c2cc(NC(=O)CCC(F)(F)F)ccc2O[C@H]1CN(C)C(=O)Nc1cccc2ccccc12	0	.	.	.	.	.	.	.
CCOC(=O)c1ccc(-n2c(CN3CCC(O)CC3)nc3ccc([N+](=O)[O-])cc3c2=O)cc1	4	-7	4	19*	-2	-4	9.5*	0
CCOC(=O)c1ccc(Nc2ncccc2[N+](=O)[O-])cc1	?	0	3	8.3*	19	-12	16*	6.2*
O=S(=O)(Cc1ccccc1Cl)CC(O)COc1ccccc1Cl (configuration not stated)	16	1	16	8.4*	4	-5	-4	2
O=C(Nc1nnc(-c2cccc(F)c2)s1)Nc1ccccc1F	.	0	17	0	.	11	.	.
O=C(C[C@H]1CC[C@H](NC(=O)NC2CCCCC2)[C@@H](CO)O1)NCc1ccc(F)cc1	-4	.	.	.	.	.	.	.
N#C/C(=C\c1c(Cl)cccc1Cl)c1nc2ccccc2[nH]1	10	0	-4	4	8	-8	.	.
O=C(CNc1cccc(Cl)c1)c1ccc(Br)cc1	11	0	3	8.9*	-8	-11	9.8*	-1
O=C(O)C[C@@H]1CC[C@H](NC(=O)c2ccccc2F)[C@@H](CO)O1	-8	.	.	.	.	.	.	.
Cc1ccc(NCC(=O)c2ccc([N+](=O)[O-])cc2)cc1	.	-1	.	.	12	-11	.	.
Cc1n[nH]c(=S)n1/N=C/c1ccc(OCc2ccc(Cl)cc2Cl)cc1	.	-1	-5	13*	6	-15	0	3
CCC(=O)N[C@@H]1CC[C@H](CC(=O)NCC2CCCCC2)O[C@H]1CO	1	.	.	.	.	.	.	.
C[C@H]1COc2cc(N3CCC[C@H]3CO)ccc2S(=O)(=O)N1	.	.	.	10*	.	.	-3	0
O=C(NCC[C@H]1CC[C@H](NC(=O)C2CCOCC2)[C@@H](CO)O1)Nc1ccc(Cl)cc1	3	.	.	.	.	.	.	.
CC(C)NC(=O)N1C[C@H]2[C@@H](c3ccccc31)[C@@H](CO)N2C(=O)c1ccncc1	-4	.	.	.	.	.	.	.
COc1ccccc1-c1nc(-c2ccc(C(=O)O)cc2)no1	9	0	4	2	-20	-1	.	.
C[C@H]1CCCCO[C@H](CN(C)C(=O)NC2CCCCC2)[C@@H](C)CN([C@@H](C)CO)C(=O)c2cc(NC(=O)Cc3ccccc3)ccc2O1	14	.	.	.	.	.	.	.
